Sampled rows, rich in hits. Any-hit rate of the full collection: about 19%.
KB-V1 cytotox – qHTS assay for MDR1-selective chemotherapeutics: Primary screen using the drug-selected MDR subline cells KB-V1; AID 1347076, 2019; KB-V1 MDR cells viability, CellTiter-Glo, 72 h; actives 3.4% (n = 400,000); Potency, µM (top dose mostly 46.1 µM), hits mostly cytotoxic; also: nearly all actives have a fitted effect of over 60% in size
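Drug-selected KB-V1 cells, grown in DMEM lacking phenol red with 10% FBS, receive compound titrations; after three days at 37 degrees C, surviving cell ATP is quantified by CellTiter-Glo luminescence and responses normalized and curve-fitted.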
KB-3-1 cytotox – qHTS assay for MDR1-selective chemotherapeutics: Primary screen using the parental adenocarcinoma cell KB-3-1; AID 1347075, 2019; Potency, µM (doses to about 46.1 µM), usual class: cytotoxic; actives 1.4% (n = 400,000); KB-3-1 viability, CellTiter-Glo ATP luminescence, 72 h; also: nearly all actives have a fitted effect of over 60% in size
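KB-3-1 cells, DMEM (no phenol red) + 10% FBS; compound by pin transfer, 72 h, 37 °C. Readout: CellTiter-Glo luminescence after 10 min. Data normalized, curve-fitted.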
DT40 TDP1 no CPT – qHTS for Inhibitors of human tyrosyl-DNA phosphodiesterase 1 (TDP1): qHTS in cells in absence of CPT; DT40 Tdp1-/- hTDP1 cells, no CPT, ATP luminescence, 48 h; actives 15% (n = 420,000); Potency, µM (titrated, usually from 46.2 µM), for inactives: at the top dose activity change, negative = growth inhibition, hits mostly inhibitors; also: nearly all actives have a fitted effect of over 55% in size
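No-CPT arm: Tdp1-/-;hTDP1 DT40 cells (400/well) plus compounds, incubated ≥48 hr at 37 °C. Readout CellTiter-Glo luminescence.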
HT1080 IDH1KD tx – qHTS for induction of synthetic lethality in tumor cells producing 2HG: qHTS for the HT-1080-IDH1KD cell line. Potency, µM (top dose mostly 46.1 µM), inactives show at the top dose activity, negative = toxicity, hits mostly cytotoxic. actives 2% (n = 360,000). HT-1080 IDH1 knockdown viability, ATP luminescence, 48 h. AID 686971, 2013;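 also: 0% = DMSO wells and -100% = cell-free medium wells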
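% activity derives from luminescence (CellTiter-Glo), normalised to DMSO and no-cell wells. HT-1080-IDH1KD cells, 750/well, had 48 h compound exposure at 37 °C.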
TDP1 cell CPT – qHTS for Inhibitors of human tyrosyl-DNA phosphodiesterase 1 (TDP1): qHTS in cells in presence of CPT; chicken DT40 Tdp1-/-;hTDP1 cells + 20 nM CPT, ATP luminescence, 48 h; actives 12% (n = 420,000); Potency, µM (series often up to 46.2 µM), without a hit: at the highest dose activity change, negative = growth inhibition, actives largely listed as inhibitors; also: nearly all actives have a fitted effect of over 55% in size
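Cell growth measured by CellTiter-Glo luminescence after a minimum 48 h, 37 C compound exposure with 20 nM CPT in Tdp1-knockout DT40 cells stably expressing hTDP1, seeded 400/well; qHTS titration format.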
HT1080NT lethal – qHTS for induction of synthetic lethality in tumor cells producing 2HG: qHTS for the HT-1080-NT fibrosarcoma cell line. HT-1080-NT fibrosarcoma viability, CellTiter-Glo ATP luminescence, 48 h. Potency, µM (highest dose often 46.1 µM), for the others: at the top dose activity, negative = less viability, most hits filed as cytotoxic. actives 1.6% (n = 360,000);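 also: NT is the 2HG producing partner of a matched IDH1 knockdown line; 0% = DMSO-treated cells and -100% = media-only wells without cells; nearly all actives have a fitted effect of over 55% in size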
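Toxicity toward the 2HG-producing NT line was scored as %Activity, normalised to DMSO and no-cell wells, from CellTiter-Glo luminescence after 48 hours' treatment.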
* marks the source's active call; other numbers are inactive results; i = inactive; ? = inconclusive; . = not tested or not shown; [ ] = another dose, or the depositor's remark. Calls follow the shape of the dose curve; as a rule, active = well fitted curve in the direction sought with a large enough effect; inconclusive = small, poorly fitted or top-dose-only effect, or another doubt; inactive = no such curve, though single readings can be large; an effect the other way counts as inactive or inconclusive. Unless noted, % is scaled to controls: 0 for no effect and ±100 for the full control effect; potency is read from the fitted curve at half-maximal effect.

SMILES	KB-V1 cytotox	KB-3-1 cytotox	DT40 TDP1 no CPT	HT1080 IDH1KD tx	TDP1 cell CPT	HT1080NT lethal
Cn1c(-c2ccccc2)cc2onc(-c3ccccc3)c2c1=O	i	i	20.6µM*	-5.6%	14.6µM*	-1.6%
COc1ccccc1NS(=O)(=O)c1cccc(NC(=O)Nc2ccccc2)c1	20.6µM*	?	14.6µM*	-9.4%	?	-9.0%
Cc1ccc(C(C)(C)C)cc1S(=O)(=O)N1CCC(C(=O)N2CCN(c3ccc(O)cc3)CC2)CC1	14.6µM*	?	?	-20.6%	?	-8.0%
CCOC(=O)c1cc(-c2ccc(OC)cc2)nn1-c1ccc(C(=O)O)cc1	i	i	6.9%	0.1%	-0.4%	1.6%
O=c1c2cccc3c2c(nn1CN1CCOCC1)-c1ccccc1-3	1.64µM*	4.11µM*	20.6µM*	?	?	-24.2%
Cc1cccc(NC(=O)CSc2nnc(-c3cccs3)o2)c1	i	i	?	.	?	.
O=C(NCc1ccc(Cl)s1)C1CCC(=O)N(CCc2cccc(F)c2)C1 (stereo not given)	i	i	15.0%	-0.5%	-11.1%	12.5%
COC(=O)c1cc(=O)n(Cc2ccc3c(c2)OCO3)c(=Nc2ccccc2)s1	i	?	?	?	11.6%	?
COc1ccccc1/C=C/c1nc(C#N)c(NCCc2ccccc2)o1	.	.	16.4µM*	.	?	.
O=C(CCc1ccccc1)NC(NC(=S)Nc1ccc(Br)cc1)C(Cl)(Cl)Cl (stereo not given)	i	i	23.1µM*	?	23.1µM*	17.8µM*
C[C@@H]1CN([C@H](C)CO)C(=O)CCCn2nncc2CO[C@@H]1CN(C)S(=O)(=O)c1cccs1	i	i	-8.4%	17.6%	-6.1%	9.5%
C#CCn1c(=NC(=O)c2ccc(S(=O)(=O)N3CCCc4ccccc43)cc2)sc2cc(S(N)(=O)=O)ccc21	i	?	14.6µM*	-15.4%	13µM*	-9.3%
CCOc1ccc(-c2ccc(NS(=O)(=O)c3cc(C)ccc3OC)cc2)nn1	i	i	23.1µM*	.	13µM*	.
CN(C)CCNc1nc(Oc2ccccc2)c2sccc2n1	i	i	-17.1%	3.4%	-5.4%	2.6%
O=C1C2=C(S[C@@H]3O[C@H](CO)[C@@H](O)[C@H](O)[C@H]3O2)C(=O)c2ccccc21	.	.	0.651µM*	.	0.651µM*	.
COc1cccc(CNC(=O)C23CN(Cc4ccccc4)CC2C(c2ccc([N+](=O)[O-])cc2)=NO3)c1 (stereo not given)	13µM*	i	?	-3.4%	?	-2.9%
O=C(Nc1ccn(Cc2ccc(Cl)cc2)n1)c1ccc2c(c1)OCO2	i	i	-6.8%	-3.9%	-21.9%	-26.7%
COC(=O)CNC(=O)Cc1c(F)cccc1Cl	i	i	-2.7%	-1.7%	-10.0%	-4.8%
O=C(c1ccc(COc2ccccc2Br)cc1)N1CCCCC1	i	i	16.4µM*	-26.6%	14.6µM*	-17.5%
Cc1ccc(Nc2cc(C)nc(NCc3ccccc3)n2)cc1	11.6µM*	?	2.59µM*	18.4µM*	2.59µM*	20.6µM*
CC(C)c1ccc(S(=O)(=O)c2cn(CC(=O)Nc3ccc(F)cc3)c3ccccc3c2=O)cc1	?	i	3.0%	.	-3.2%	.
COc1ccc(OC)c(-c2cc(C(=O)N3CCN(c4ncccn4)CC3)c3ccccc3n2)c1	?	i	18.4µM*	-1.1%	16.4µM*	-10.8%
CCn1c(C(=O)O)c(CC(=O)N(C)c2ccc(OC)cc2OC)c2ccccc21	?	i	-26.7%	0.0%	-5.2%	-7.0%
CCn1c(=O)c2cc(C(=O)N(C)c3cc(C)ccc3OC)sc2c2ccccc21	23.1µM*	i	?	-1.7%	?	-6.7%
Cc1cccc(NC(=O)c2ccc(CNS(=O)(=O)c3ccc4c(c3)C(C)(C)C(=O)N4C)cc2)c1	.	.	11.6µM*	.	20.6µM*	.
SMILES	KB-V1 cytotox	KB-3-1 cytotox	DT40 TDP1 no CPT	HT1080 IDH1KD tx	TDP1 cell CPT	HT1080NT lethal
Cc1ccc(NC(=O)c2sc3nc(N4CCOCC4)c4c(c3c2N)CCCC4)cc1	i	i	?	0.4%	-9.5%	-0.3%
Cc1ccccc1NS(=O)(=O)c1ccc(C(=O)NNC(=O)c2ccccc2O)cc1	i	?	?	?	?	-13.6%
CC(C)C[C@H]1CN([C@@H](CC(C)C)CN2CCC[C@@H]2CN2C(=O)C(=O)NC[C@@H]2Cc2ccccc2)C(=O)C(=O)N1CC1CCCCC1	?	i	?	2.3%	?	2.5%
Cc1nc(OCC(C)C)c2sc3nc4c(cc3c2n1)COC(C)(C)C4	i	i	20.6µM*	24.7%	?	17.0%
Cc1ccc(-c2nnc(NCc3nc4ccccc4[nH]3)c3ccccc23)cc1S(=O)(=O)N1CCCCC1	i	i	16.4µM*	3.5%	20.6µM*	-4.1%
CCOc1ccc(NC(=O)CSc2nc3c(c(=O)n2C)SC(C)C3)cc1 (stereo not given)	i	i	?	-1.2%	16.4µM*	14.3%
CCOC(=O)N1CCC(NC(=O)c2ccc3c(c2)N=C(C)c2ccccc2S3)CC1	i	i	?	-22.0%	?	-13.5%
Fc1ccc(-c2nc3ccc(Br)cn3c2Cc2ccsc2)cc1	i	i	?	-4.2%	?	-15.5%
CN(C)C1=NCCN1CC1CCCCCC1	i	i	?	-0.9%	-22.2%	3.7%
COc1ccc(-n2cnc3cc(C(=O)NCC4CCCO4)ccc32)cc1 (stereo not given)	i	?	20.5%	0.4%	-8.6%	-4.2%
COc1ccc(C(=O)Nc2nc3c(s2)Cc2cc(OC)ccc2-3)cc1	?	i	?	-0.1%	?	-12.0%
